A selection: hits, their analogues and other compounds. The true share with any hit is near 27%.
CYP2C9 act: CYP2C9 (human) activation; hit rate 1.4% among 96,000; activation factor at 5 µM; recombinant CYP2C9, luciferin-H conversion, luminescence; stronger effect = higher value; factor 1 = untreated enzyme, 0 = blocked;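 active = activation factor of 2 or more for CYP2C9 at a 5 µM dose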
CYP2C19 inh: inhibitors of human CYP2C19; P33261; CYP2C19 Supersomes, luciferin-H EGE luminescence, 30 min; inhibition, % at 5 µM; hit rate 21% among 96,000; AID 778;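 active = CYP2C19 inhibition above a set limit at 5 µM in the primary screen, cut at about 50% in these data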
sEH inhibitor: soluble epoxide hydrolase (human) inhibition; P34913; recombinant human sEH enzymatic activity assay; AID 707; inhibition, % at 2 µM; hit rate 0.34% among 91,000; in the data active = inhibition above about 80%
Target sequence (P34913 whole entry, looked up): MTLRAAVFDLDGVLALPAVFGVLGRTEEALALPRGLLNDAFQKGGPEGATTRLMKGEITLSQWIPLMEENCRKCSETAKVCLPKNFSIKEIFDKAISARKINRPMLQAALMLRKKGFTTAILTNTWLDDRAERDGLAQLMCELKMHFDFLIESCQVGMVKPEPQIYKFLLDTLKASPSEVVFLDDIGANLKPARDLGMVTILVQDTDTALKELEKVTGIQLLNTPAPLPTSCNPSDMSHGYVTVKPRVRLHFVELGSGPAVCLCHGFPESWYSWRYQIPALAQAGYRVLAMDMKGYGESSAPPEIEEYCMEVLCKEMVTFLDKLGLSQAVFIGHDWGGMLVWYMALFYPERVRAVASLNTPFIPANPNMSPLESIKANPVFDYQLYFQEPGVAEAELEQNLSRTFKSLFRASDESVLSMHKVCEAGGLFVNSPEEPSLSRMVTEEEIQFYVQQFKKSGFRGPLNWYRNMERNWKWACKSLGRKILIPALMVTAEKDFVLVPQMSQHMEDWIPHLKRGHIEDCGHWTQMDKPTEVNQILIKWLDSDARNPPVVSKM
CYP2C19 act: increases human CYP2C19 enzyme activity | activation factor at 5 µM | AID 1025 | 96,000 tested, under 10 active | recombinant CYP2C19, luciferin-H EGE luminescence; stronger effect = higher value; 0 = fully inhibited enzyme, 1 = untreated enzyme | P33261;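 active = activation factor of at least 2 at 5 µM in the primary screen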
sEH act: increases human soluble epoxide hydrolase activity; purified human sEH enzymatic activity, activator screen; activation, % at 2 µM; hit rate 0.04% among 91,000; AID 717; in the data active = activation above about 37%
CYP2C9 inh: human CYP2C9 inhibition | CYP2C9 Supersomes, luciferin-H conversion, luminescence | hit rate 20% among 96,000 | inhibition, % at 5 µM | P11712;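 active = blocking of liver enzyme CYP2C9 beyond about 50% at 5 µM, limit read from the data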
Of the large screens only hits and unclear results are named; the others gave an inactive call.

CCOc1ccc(OCCSc2nnnn2C2CCCCC2)cc1	CYP2C19 inh 57, CYP2C9 inh 88
Cc1c(NC(=O)CSc2nccn2C)c(=O)n(-c2ccccc2)n1C	none
O=C(Nc1ccc2c(c1)OCO2)C1CC(c2ccc(F)cc2)=NO1 (configuration not stated)	CYP2C19 inh 53
CCOC(=O)N1CCN(C(=O)CCCn2c(=O)[nH]c3ccccc3c2=O)CC1	none
CC(Cc1ccccc1)NC(=O)C1CCCNC1=O (configuration not stated)	none
CC1CCN(c2nc(-c3ccccc3)cc(C(F)(F)F)n2)CC1	none
CCC(C)N1CC(O)=C(c2nc3ccccc3[nH]2)C1=N (configuration not stated)	CYP2C19 inh 84
c1ccc(CSc2n[nH]c(-c3ccco3)n2)cc1	CYP2C19 inh 60.8
COc1ccc(S(=O)(=O)N2CCCN(S(=O)(=O)c3ccc(OC)cc3C)CC2)c(C)c1	CYP2C9 act 2.1 (no result: sEH inhibitor, sEH act)
COC(=O)CSC1=C(C#N)C(c2cccc(OC)c2)CC(=O)N1 (configuration not stated)	CYP2C19 inh 71, CYP2C9 inh 75
O=S(=O)(Cc1ccccc1Cl)N1CCN(Cc2ccc3c(c2)OCO3)CC1	CYP2C19 inh 93.6
COc1ccc2c(CC(=O)OCC(=O)c3ccccc3OC)coc2c1	none
O=C(c1cc(-c2ccc(O)cc2)on1)N1CCc2ccccc2C1	CYP2C19 inh 82
C/C(=C\C(=O)O)C12CC3CC(CC(C3)C1)C2	none
c1n[nH]c(NC2=NCCC2)n1	none
Cc1cc(=O)oc2cc(OCC(=O)NCCc3nc4ccccc4[nH]3)ccc12	none
COc1ccc(CCN2CC(O)=C(c3nc4ccccc4c(=O)[nH]3)C2=N)cc1OC	CYP2C19 inh 69
COc1ccc(S(=O)(=O)N2CCN(C)CC2)cc1Br	none
C=C(C)c1cccc(C(C)(C)NC(=O)N2CC(C)OC(C)C2)c1 (configuration not stated)	CYP2C19 inh 69.2
COC(=O)c1ccc(C)c(NS(=O)(=O)c2ccc(NC(C)=O)cc2)c1	CYP2C19 inh 76, CYP2C9 inh 96
CCOc1ccc(S(=O)(=O)N(C)c2ccc(OCC(=O)NCc3ccco3)cc2)cc1	CYP2C19 inh 86.1, CYP2C9 inh 100.0
CN(C)S(=O)(=O)Nc1ccc(Oc2ccccc2)cc1	CYP2C19 inh 95, CYP2C9 inh 85
Cc1ccc(Oc2nnc(-c3ccccc3)c3ccccc23)cc1	CYP2C9 inh 58
CCOc1cc(/C=C(\C#N)c2[nH]nc(N)c2C#N)ccc1O	CYP2C19 inh 60
Cc1nn(-c2ccccc2)c2c1C(c1cccnc1)N1C=C(S(=O)(=O)N3CCCCC3)C=CC1=N2 (configuration not stated)	none (no result: sEH inhibitor, sEH act)
CCOC(=O)c1[nH]c2cc(OC)c(OC)cc2c1N	CYP2C19 inh 72
O=C(CCS(=O)(=O)c1ccc(Cl)cc1)N1CCN(S(=O)(=O)c2cccs2)CC1	none (no result: CYP2C9 act, CYP2C19 inh, CYP2C19 act, CYP2C9 inh)
Cc1cc(C(=O)Nc2cccc(C(=O)O)c2)c(C)o1	none
O=C(c1cc2ccccc2oc1=O)N1CCCC1	none
O=C(NCC(=O)N(c1ccccc1)C(C(=O)NCC1CCCO1)c1ccccc1)c1ccco1 (configuration not stated)	none
CCn1c(COc2cccc3ccccc23)nnc1SCC(=O)OC1CCCCC1	CYP2C19 inh 87.8
O=S(=O)(c1ccc(F)cc1)N1CCC(O)(c2ccc3c(c2)OCO3)CC1	CYP2C19 inh 70.9
COc1ccc(C)cc1S(=O)(=O)Nc1ccc(F)c(Cl)c1	none (no result: CYP2C9 act, CYP2C19 inh, CYP2C19 act, CYP2C9 inh)
CC(=O)NC1=NC(=O)/C(=C/N2CCOCC2)S1	none
C=CCc1cccc2cc(C(=O)NC)c(=O)oc12	none
Cc1cc(C)c(S(=O)(=O)N2CCCCC2)c(C)c1-n1ncnn1	CYP2C9 act 2.1, CYP2C19 inh 69.3
Oc1ccccc1C(=S)N1CCCCC1	CYP2C19 inh 78 (no result: sEH inhibitor, sEH act)
O=C(OC(C(=O)NCC1CCCO1)c1ccc(F)cc1)c1cccs1 (configuration not stated)	none (no result: CYP2C9 act, CYP2C19 inh, CYP2C19 act, CYP2C9 inh)
N#C/C(=C\c1ccc[nH]1)S(=O)(=O)c1ccccc1	CYP2C9 act 5.5
CC(C)Sc1nc(NCc2ccco2)c2c3c(sc2n1)COC(C)(C)C3	CYP2C9 inh 68.8 (no result: sEH inhibitor, sEH act)
CCC(=O)N1CCCc2cc(S(=O)(=O)N3CCN(c4ncccn4)CC3)ccc21	CYP2C19 inh 98.2, CYP2C9 inh 95.6
CCC(=O)N1CCc2cc(S(=O)(=O)N3CCc4ccccc43)ccc21	none
CC(C)CC(NC(=O)OC(C)(C)C)C(=O)NCc1ccccc1 (configuration not stated)	none
CC(C)c1ccc(/C=N/NC(=O)CN(c2cccc(Cl)c2Cl)S(C)(=O)=O)cc1	none
Cc1c(-n2cc(C(=O)c3cc(Br)ccc3O)cc(C#N)c2=O)c(=O)n(-c2ccccc2)n1C	CYP2C9 inh 64
Cc1ccccc1N(C)C(=O)c1coc(=O)c2ccccc12	none
C=CCC1CCCCC12NC(=O)NC2=O (configuration not stated)	none (no result: sEH inhibitor, sEH act)
c1cn(CCCNc2ncnc3sc4c(c23)CCC4)cn1	CYP2C19 inh 100, CYP2C9 inh 97 (no result: sEH inhibitor, sEH act)
CCOC(=O)N1CCN(Cc2nc(-c3ccc(C)cc3)no2)CC1	none
Cc1cc2oc(=O)c3c(c2cc1OC(=O)c1ccco1)CCCC3	none
O=C(NN1C(=O)/C(=C/c2cccnc2)SC1=S)C(c1ccccc1)c1ccccc1	CYP2C9 inh 82.1
COC(=O)c1ccsc1NC(=O)CSc1nnnn1Cc1ccccc1	none (no result: CYP2C9 act, CYP2C19 inh, CYP2C19 act, CYP2C9 inh)
CCc1ccccc1N(CC)C(=O)CCc1nc(-c2ccc(C)cc2)no1	CYP2C9 inh 54.7
CCOc1ccccc1C(=O)N(CN1CCCC1=O)c1cccc(Cl)c1	none (no result: sEH inhibitor, sEH act)
CC(C)N(Cc1nc(-c2ccccc2)no1)C(=O)CCCN1C(=O)c2ccccc2C1=O	CYP2C19 inh 67, CYP2C9 inh 67
COc1ccc(C2NCCC3(O)CCCCC23)c(OC)c1OC (configuration not stated)	none
COc1ccc2c(c1)OCC1=C2CCC2(C)C(=O)CC=C12 (configuration not stated)	CYP2C9 inh 64
COc1cccc(C2CC(c3ccccc3OC)n3ncnc3N2)c1 (configuration not stated)	CYP2C19 inh 96, CYP2C9 inh 66

Source: PubChem BioAssay
